Bioassay records as filed in PubChem.
AHR act – AHR activators, primary screen, cell-based, luminescence, luciferase reporter, human; Aryl hydrocarbon receptor (Homo sapiens), P35869; AHR-responsive luciferase reporter cells; activation, % at 5 µM; actives 2.5% (n = 320,000); AID 2796, 2010; in the data active = activation above about 47%
Target sequence (P35869 whole entry, looked up): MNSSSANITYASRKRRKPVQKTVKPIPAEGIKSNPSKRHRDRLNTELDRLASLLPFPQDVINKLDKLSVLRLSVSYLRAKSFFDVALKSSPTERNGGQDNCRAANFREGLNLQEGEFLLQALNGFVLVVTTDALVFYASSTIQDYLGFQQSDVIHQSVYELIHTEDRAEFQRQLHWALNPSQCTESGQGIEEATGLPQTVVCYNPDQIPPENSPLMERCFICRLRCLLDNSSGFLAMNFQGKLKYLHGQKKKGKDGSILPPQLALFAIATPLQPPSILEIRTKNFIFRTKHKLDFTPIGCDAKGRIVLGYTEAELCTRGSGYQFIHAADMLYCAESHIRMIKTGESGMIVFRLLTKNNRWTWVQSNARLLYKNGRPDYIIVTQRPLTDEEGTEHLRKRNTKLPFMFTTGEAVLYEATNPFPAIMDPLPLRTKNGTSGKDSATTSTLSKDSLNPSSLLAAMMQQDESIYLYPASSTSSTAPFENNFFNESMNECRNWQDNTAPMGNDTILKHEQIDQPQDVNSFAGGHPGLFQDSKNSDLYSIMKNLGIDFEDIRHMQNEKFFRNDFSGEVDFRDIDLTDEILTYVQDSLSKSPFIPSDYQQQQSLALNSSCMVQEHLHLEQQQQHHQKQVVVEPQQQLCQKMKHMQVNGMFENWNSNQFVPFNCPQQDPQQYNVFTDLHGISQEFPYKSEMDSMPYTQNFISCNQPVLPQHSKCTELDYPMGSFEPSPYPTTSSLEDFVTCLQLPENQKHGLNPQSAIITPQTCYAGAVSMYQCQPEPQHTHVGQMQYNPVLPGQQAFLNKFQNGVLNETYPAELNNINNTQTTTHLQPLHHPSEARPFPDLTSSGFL
DAX1 inh-1 – DAX1 (NR0B1) inhibitors on StAR promoter, primary screen, cell-based, luminescence, SF-1 (NR5A1), full-length DAX-1; HEK293T StAR-luciferase reporter, SF-1/DAX-1 repression relief; inhibition, % at 6.8 µM; actives 1.1% (n = 370,000); AID 652010, 2013;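 active = inhibition above the mean over all tested compounds plus 3 SD, cut at about 3.6% in these data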;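 note: higher inhibition means more luminescence from relief of DAX-1 repression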
DAX1 inh-2 – DAX1 (NR0B1) inhibitors, primary screen, cell-based, HEK293, Gal4-DAX1, luciferase luminescence. Nuclear receptor subfamily 0 group B member 1 (Homo sapiens), P51843. HEK293 Gal4-DAX1 luciferase reporter. inhibition, % at 6.75 µM. actives 0.99% (n = 340,000). AID 504766, 2011;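 active = inhibition above the mean over all tested compounds plus 3 SD, cut at about 4.2% in these data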;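 note: inhibition shows as a rise in luminescence from relieved DAX1 repression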
hcDAF12 agonist – H. contortus DAF-12 nuclear receptor activators, primary screen, cell-based, luminescence, HEK293, lit1-tk-luc reporter; actives 1.4% (n = 370,000); activation, % at 6.8 µM; HEK293 hcDAF-12 lit1-tk-luc reporter; 0% DMSO, 100% Δ7-dafachronic acid; AID 652067, 2013;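 active = activation above the mean of all tested compounds plus 3 SD, cut at about 5.5% in these data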
ssDAF12 agonist – S. stercoralis DAF-12 nuclear receptor activators, primary screen, cell-based, luminescence, HEK293, GRIP1 co-expression, lit1-tk-luc; Nuclear hormone receptor DAF-12 (Strongyloides stercoralis); HEK293 ssDAF-12/GRIP1 lit1-tk-luc reporter; % of 3 µM dafachronic acid response; activation, % at 6.8 µM; actives 1% (n = 370,000);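 active = activation above the mean over all tested compounds plus 3 SD, cut at about 0.9% in these data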
hgDAF-12 ag – H. glycines DAF-12 receptor agonists, primary screen, cell-based, luminescence, HEK293, GAL4 fusion, UAS-luciferase; AID 687014, 2013; activation, % at 6.8 µM; actives 1.8% (n = 370,000); HEK293 GAL4-hgDAF12 UAS-luciferase reporter, agonist luminescence; normalized to butyrate control; Nuclear hormone receptor DAF-12 (Heterodera glycines), GAL4 fusion;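 active = activation above a cutoff set at the mean of all screened compounds plus 3 SD, cut at about 10% in these data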
Of the large screens only hits and unclear results are named; the others gave an inactive call. Only some compounds are listed: those with a hit (about 5.7% of all), similar ones and a draw of the others.

O=C(CSc1ccc(Br)cc1)NC1CCCCCC1	ssDAF12 agonist 1.9
CCc1c(C#N)sc(C(N)=O)c1CC	none
CC1=C(C(=O)N(C)C)CC(CC(=O)NCc2cccc3ccccc23)C(=O)N1Cc1ccc(C(C)(C)C)cc1 (configuration not stated)	none (no result: AHR act, DAX1 inh-2)
C=CCNC(=O)C12CCC(C)(C(=O)[C@H]1Br)C2(C)C (some centres not stated)	DAX1 inh-2 6.9
COc1ccccc1Cc1c(-c2cccc(Br)c2)nc2ccc(C)cn12	ssDAF12 agonist 1.2, hgDAF-12 ag 12 (no result: AHR act, DAX1 inh-2)
COc1ccc(N(C(=O)c2ccco2)C(C(=O)NC2CCCC2)c2ccncc2)cc1OC (configuration not stated)	none
Cc1ccc2c(c1)c(C1=NC(=S)NC1=O)c(O)n2C	none
O=[N+]([O-])c1ccccc1Nc1nc(-c2cccnc2)cs1	AHR act 52, hcDAF12 agonist 5.6
Clc1ccccc1-c1nc2ccccc2[nH]1	none
O=C(CCC(=O)Nc1ccc(Cl)cc1)N/N=C/c1ccc2c(c1)OCO2	none
Cc1ccccc1C(C)(O)c1cnc(C)n1Cc1ccccc1 (configuration not stated)	none (no result: AHR act)
N#CCSc1nc2ccccc2c2nc3ccccc3n12	AHR act 48
Cc1cc(C)nc(-n2nc(C)c(C3(O)C(=O)Nc4ccccc43)c2N)n1 (configuration not stated)	AHR act 56
CC(=O)c1c(C)[nH]c(C(=O)Nc2cc(S(=O)(=O)N3CCCCC3)ccc2C)c1C	none
Cc1ccc(-c2nnc(OCC3CCCO3)c3ccccc23)cc1 (configuration not stated)	none
CC(C)(C)c1ccc(OC(=O)N2CCOCC2)cc1	hgDAF-12 ag 11
Cc1ccc(/C=C/C(=O)OCC(=O)NCc2ccccc2)o1	none (no result: AHR act)
CC(=O)c1ccc(N=C2C(=O)Nc3ccccc32)cc1	none
COc1ccc2nc(NNC(=O)c3cc(=O)c4ccccc4o3)sc2c1	AHR act 73
COc1ccc(C(=O)NCC(=O)OCc2csc(-c3ccccc3)n2)cc1	none
c1ccc(Cc2nc3ccccc3s2)cc1	hcDAF12 agonist 5.8 (no result: AHR act)
O=C(/C=C/c1ccc(Br)cc1)c1ccc(NC(=O)c2ccco2)cc1	AHR act 48
COc1ccc(-c2cc(-c3ccccc3)nc(SCC(=O)Nc3nccs3)c2C#N)cc1	none
O=C(CCCn1c(=S)[nH]c2ccccc2c1=O)NCc1ccco1	none
COC(=O)c1ccc2nc(NC(=O)CSCC(=O)OCC(=O)c3ccccc3)sc2c1	hgDAF-12 ag 12.5
CCC(C)c1ccccc1OCCn1ccnc1 (configuration not stated)	none
Cc1ccc(Cc2c(-c3cccc(Cl)c3)nc3ccc(C)cn23)cc1	none (no result: AHR act, DAX1 inh-2)
O=C(Nc1ccc(Br)c(C(F)(F)F)c1)c1ccccc1	AHR act 51
COc1ccc(OC)c(-c2csc(NC(=O)Cc3ccc(F)cc3)n2)c1	none
CCCCn1c(=O)[nH]c(=O)c2c1nc(COC(=O)c1c(C)noc1C)n2CCC	none
COc1ccc(NC(=O)/C=C/c2ccccc2[N+](=O)[O-])c(OC)c1	AHR act 77
Nc1c(C(=O)Nc2cccc(C(=O)O)c2)sc2nc3c(cc12)CCCC3	hgDAF-12 ag 11
Cc1cc(C(=O)Nc2ccc(Br)cc2)cs1	DAX1 inh-1 3.9, hcDAF12 agonist 5.6
COc1ccc(-c2[nH]c(-c3ccc(C)cc3)nc2SCC(=O)Nc2nccs2)cc1	AHR act 55
O=C(NCCc1ccccc1)c1cnc2ccccc2n1	hgDAF-12 ag 13.0
CC[C@@]12C(=O)N(c3ccccc3)C(=O)N1[C@H](c1cccc(C)c1)[C@@H]1C(=O)N(Cc3ccccc3)C(=O)[C@@H]12	none
CCOC(=O)c1sc(C)c(C(N)=O)c1NC1=NCCCCC1	none
S=C(N/N=C/c1cccs1)NC1CC2CCC1C2 (configuration not stated)	hgDAF-12 ag 11 (no result: DAX1 inh-2)
CCCCC[C@@H](C)N1C[C@@H](COCc2ccccc2)Oc2cc(N3CCC[C@H]3CO)ccc2S1(=O)=O	ssDAF12 agonist 0.9 (no result: AHR act, DAX1 inh-2)
Cc1ccccc1NC(=O)C1Cc2ccccc2CN1C(=O)c1ccco1 (configuration not stated)	DAX1 inh-2 5.4
COc1ccccc1NC(=O)Cn1nnc(C(=O)Nc2ccccc2)c1N	none
O=C(Nc1cccnc1)c1cc(F)cc(F)c1	none
CCN(CC)CCNC(=O)c1ccc2c(c1)NC(=O)c1ccccc1S2	none (no result: AHR act)
COc1ccc(-c2csc(NC3=NCCCCC3)n2)cc1	AHR act 58
CCn1cc(Br)c(C(=O)Nc2ccc(Cl)c(Cl)c2)n1	AHR act 77
Cc1ccc(N/N=C/c2ccncc2)cc1	AHR act 51
CCOC(=O)N1CCC(=NNc2nc3ccccc3s2)CC1	hcDAF12 agonist 5.8
CCCCCCN1C[C@H](n2cc(C3CC3)nn2)[C@@H](O)C[C@@H]1c1ccc(C)cc1	none (no result: AHR act)
Cc1ccc2[nH]c(=O)c(CN(Cc3nnnn3C3CCCC3)C3CCCCC3)cc2c1	none
Cc1ccc2nc(C)c(C(=O)N/N=C/c3cccs3)n2c1	hgDAF-12 ag 12.0
CCCCC(=O)Nc1nn(CCC)c2nc3ccccc3cc12	AHR act 47
Cc1sc2nc(CN3CCCC3)nc(N3CCN(S(=O)(=O)c4cccs4)CC3)c2c1C	DAX1 inh-2 4.7
O=C(NCC1CCCO1)c1cc(C(=O)c2ccc(Cl)cc2Cl)c[nH]1 (configuration not stated)	none
Cc1nn(-c2ccccc2)c(C)c1/C=N/n1c(-c2ccccc2Br)n[nH]c1=S	AHR act 51
COCCCNC(=S)NC(=O)c1ccc(C)cc1	hcDAF12 agonist 6.2, hgDAF-12 ag 13.0
Cc1cccc(NC(=S)NC(=O)c2cc(-c3ccccc3)nc3ccccc23)c1	none
COCCNC(=O)c1onc(CSc2cccc(OC)c2)c1C(=O)NCCOC	none
COc1ccc(CN2C(=O)[C@@](O)(c3cccn3C)c3cc(F)ccc32)cc1	none (no result: AHR act, DAX1 inh-2)
O=c1[nH]c(=O)c2nc3c4ccccc4c4ccccc4c3nc2[nH]1	none
